# Reference: PubChem BioAssay (NCATS)
# Where “and” joins values, the source holds several entries; their conditions need not be identical. Identical values can stand only once. Records with an inconclusive call do not appear. A call without a number means that no potency is given here. The source holds several records for some structures; these can differ, active in one and inactive in another. Calls of active or inactive are those of the source. Unless noted, calls come from the whole dose curve; as a rule, active = well fitted inhibition curve with a large enough effect; inconclusive = small, poorly fitted or top-dose-only effect; inactive = flat fitted curve, though single readings scatter.
# Key:
# [1] = target: Peroxisome proliferator-activated receptor gamma (Homo sapiens) (UniProt P37231); test: qHTS assay for small molecule antagonists of peroxisome proliferator-activated receptor gamma signaling (AID 588537; active = well fitted inhibition curve with a large enough effect in the signal ratio, with a control signal flat, not every such curve was filed as active; the % refers to the signal ratio; note: potency is the fitted concentration of half-maximal effect)
# Peroxisome proliferator-activated receptor gamma (Homo sapiens), sequence (P37231 whole entry, looked up): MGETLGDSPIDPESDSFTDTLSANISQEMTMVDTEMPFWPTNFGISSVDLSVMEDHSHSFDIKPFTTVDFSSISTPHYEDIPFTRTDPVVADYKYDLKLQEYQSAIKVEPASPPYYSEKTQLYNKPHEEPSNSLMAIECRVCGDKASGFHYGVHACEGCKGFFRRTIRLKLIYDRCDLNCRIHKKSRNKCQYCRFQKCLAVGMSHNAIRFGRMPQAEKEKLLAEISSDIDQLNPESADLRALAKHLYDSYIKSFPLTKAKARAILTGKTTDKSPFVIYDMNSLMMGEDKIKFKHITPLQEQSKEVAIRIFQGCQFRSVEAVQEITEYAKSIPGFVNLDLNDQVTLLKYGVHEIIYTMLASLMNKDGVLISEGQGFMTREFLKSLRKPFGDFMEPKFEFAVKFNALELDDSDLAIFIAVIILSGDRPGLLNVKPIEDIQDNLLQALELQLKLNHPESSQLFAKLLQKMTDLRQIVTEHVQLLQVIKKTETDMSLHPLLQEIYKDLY
# Outline: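 HEK293 cells, PPAR-gamma-UAS-bla, 3000/well. Pre-incubation 6-6.5 h, 37 C. Compound titration with rosiglitazone 50 nM final, 16 h. CCF4 dye, 2 h RT, dual-emission fluorescence.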
# [2] = target: Vitamin D3 receptor (Homo sapiens) (UniProt P11473); test: qHTS assay for small molecule antagonists of vitamin D receptor signaling (AID 588541; calls by dose curve;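 note: receptor activated by calcitriol during compound treatment; series mostly up to about 77 µM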)
# Vitamin D3 receptor (Homo sapiens), sequence (P11473 whole entry, looked up): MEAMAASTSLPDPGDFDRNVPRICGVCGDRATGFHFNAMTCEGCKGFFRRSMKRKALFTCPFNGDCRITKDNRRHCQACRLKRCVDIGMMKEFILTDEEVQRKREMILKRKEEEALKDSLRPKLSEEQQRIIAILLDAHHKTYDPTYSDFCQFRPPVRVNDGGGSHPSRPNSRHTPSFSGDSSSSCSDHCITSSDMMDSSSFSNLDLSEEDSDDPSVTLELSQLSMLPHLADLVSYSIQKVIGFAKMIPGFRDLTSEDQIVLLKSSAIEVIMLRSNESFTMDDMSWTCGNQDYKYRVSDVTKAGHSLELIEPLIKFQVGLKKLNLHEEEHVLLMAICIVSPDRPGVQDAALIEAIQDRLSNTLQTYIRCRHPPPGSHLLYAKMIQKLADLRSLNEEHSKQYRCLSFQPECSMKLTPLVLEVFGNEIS
# Outline: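 VDR-UAS-bla HEK293T cells (2000/well, 2% charcoal-stripped FBS) were treated with titrated compounds plus 1-alpha,25-dihydroxyvitamin D3 (50 nM or 3 nM final) for 16 h at 37 C. CCF4 beta-lactamase fluorescence was read; Hill fits gave IC50.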
# [3] = target: Vitamin D3 receptor (Homo sapiens) (UniProt P11473); test: qHTS assay for small molecule agonists of vitamin D receptor signaling (AID 588543; calls by dose curve)
# Outline: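 β-lactamase reporter, VDR-UAS-bla HEK293T, agonist mode. Cells plated 5 h at 37 °C, compound titration 16 h at 37 °C, CCF4 dye 2 h RT, ratio 460/530 nm. Hill fit → EC50, efficacy vs 50 nM 1α,25-(OH)2D3.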
# [4] = qHTS assay for small molecule agonists of retinoid X receptor alpha signaling (AID 588544; calls by dose curve; note: potency is the fitted concentration of half-maximal effect); conditions: HEK293T RXRa-UAS-bla, beta-lactamase reporter, 18 h; 530 nm emission
# [5] = target: Retinoic acid receptor RXR-alpha (Homo sapiens) (UniProt P19793); test: as above
# Retinoic acid receptor RXR-alpha (Homo sapiens), sequence (P19793 whole entry, looked up): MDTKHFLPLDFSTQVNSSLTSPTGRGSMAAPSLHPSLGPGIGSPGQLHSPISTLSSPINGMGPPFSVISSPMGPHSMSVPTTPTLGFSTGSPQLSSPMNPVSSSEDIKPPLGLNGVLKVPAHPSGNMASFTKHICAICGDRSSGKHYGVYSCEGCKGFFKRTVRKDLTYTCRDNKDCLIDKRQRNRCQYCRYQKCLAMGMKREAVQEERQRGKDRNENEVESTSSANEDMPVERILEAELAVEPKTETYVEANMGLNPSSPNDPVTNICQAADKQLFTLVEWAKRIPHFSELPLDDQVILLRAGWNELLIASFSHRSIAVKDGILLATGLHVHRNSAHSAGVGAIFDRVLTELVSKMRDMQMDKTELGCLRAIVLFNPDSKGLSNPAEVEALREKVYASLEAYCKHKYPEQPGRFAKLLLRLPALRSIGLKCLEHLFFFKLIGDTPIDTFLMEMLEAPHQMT
# [6] = target: Thyroid hormone receptor beta (Homo sapiens) (UniProt P10828); test: qHTS assay for small molecule agonists of thyroid hormone receptor beta signaling (AID 588545; calls by dose curve)
# Thyroid hormone receptor beta (Homo sapiens), sequence (P10828 whole entry, looked up): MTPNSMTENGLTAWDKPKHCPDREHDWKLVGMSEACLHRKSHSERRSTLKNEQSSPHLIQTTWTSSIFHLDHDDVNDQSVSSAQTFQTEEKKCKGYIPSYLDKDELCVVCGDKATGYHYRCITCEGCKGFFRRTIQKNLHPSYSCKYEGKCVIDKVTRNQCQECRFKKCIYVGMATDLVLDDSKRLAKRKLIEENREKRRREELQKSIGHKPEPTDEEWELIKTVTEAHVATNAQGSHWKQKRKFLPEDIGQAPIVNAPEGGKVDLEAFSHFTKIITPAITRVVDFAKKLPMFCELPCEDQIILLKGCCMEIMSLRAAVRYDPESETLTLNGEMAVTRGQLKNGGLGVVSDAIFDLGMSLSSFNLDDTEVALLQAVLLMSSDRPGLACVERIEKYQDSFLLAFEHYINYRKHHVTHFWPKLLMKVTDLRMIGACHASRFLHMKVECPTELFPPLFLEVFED
# Outline: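 TR-UAS-bla GripTite HEK 293 cells (2500/well, medium with 2% charcoal/dextran FBS) were treated in agonist mode for 18 h at 37 C, titrated. Beta-lactamase was read by CCF4 ratio after 2 h; normalized to 10 nM T3 (100%) and DMSO, Hill-fitted for EC50 and efficacy.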
# [7] = qHTS assay for small molecule antagonists of retinoid X receptor alpha signaling (AID 588546; active = well fitted inhibition curve with a large enough effect in the signal ratio, with a control signal flat, not every such curve was filed as active; the % refers to the signal ratio; note: potency is the fitted concentration of half-maximal effect;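 for max response: cells stimulated with 9-cis-retinoic acid as agonist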); conditions: HEK293T RXRa-UAS-bla, beta-lactamase ratio, antagonist mode; measured here: W530 green channel, cytotoxicity proxy
# Outline: (§1)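 Beta-lactamase reporter inhibition, read as CCF4 fluorescence ratio (ex 405, em 460/530 nm) after 2 h at RT. HEK293T UAS-bla cells, 2500/well, were stimulated with 9-cis-RA at 500 or 100 nM final alongside test compound for 18 h at 37 C.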
# [8] = target: Retinoic acid receptor RXR-alpha (Homo sapiens) (UniProt P19793); test: as above; conditions: HEK293T RXRa-UAS-bla, beta-lactamase ratio, antagonist mode
# Outline: as §1
# [9] = target: Thyroid hormone receptor beta (Homo sapiens) (UniProt P10828); test: qHTS assay for small molecule antagonists of thyroid hormone receptor beta signaling (AID 588547; active = well fitted inhibition curve with a large enough effect in the signal ratio, with a control signal flat, not every such curve was filed as active; the % refers to the signal ratio;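 note: cells stimulated with 0.4 nM T3 agonist during compound exposure; series mostly up to about 77 µM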); conditions: TR-UAS-bla HEK293, beta-lactamase ratio, antagonist mode, 18 h
# Outline: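 TR-UAS-bla GripTite HEK293 cells in 2% charcoal/dextran FBS medium were preincubated 4 h at 37 C, given compound (0.59 nM to 92 uM) plus 0.4 nM T3 (final) for 18 h, then CCF4 for 2 h at RT; Hill fit gave IC50.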
# [10] = target: Voltage-gated inwardly rectifying potassium channel KCNH2 (Homo sapiens) (UniProt Q12809); test: qHTS Assay for Small Molecule Inhibitors of the Human hERG Channel Activity (AID 588834);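 note: lower thallium flux fluorescence means stronger hERG block; nearly all actives have a fitted effect of over 50% in size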; note: potency is the fitted concentration of half-maximal effect
# Voltage-gated inwardly rectifying potassium channel KCNH2 (Homo sapiens), sequence (Q12809 whole entry, looked up): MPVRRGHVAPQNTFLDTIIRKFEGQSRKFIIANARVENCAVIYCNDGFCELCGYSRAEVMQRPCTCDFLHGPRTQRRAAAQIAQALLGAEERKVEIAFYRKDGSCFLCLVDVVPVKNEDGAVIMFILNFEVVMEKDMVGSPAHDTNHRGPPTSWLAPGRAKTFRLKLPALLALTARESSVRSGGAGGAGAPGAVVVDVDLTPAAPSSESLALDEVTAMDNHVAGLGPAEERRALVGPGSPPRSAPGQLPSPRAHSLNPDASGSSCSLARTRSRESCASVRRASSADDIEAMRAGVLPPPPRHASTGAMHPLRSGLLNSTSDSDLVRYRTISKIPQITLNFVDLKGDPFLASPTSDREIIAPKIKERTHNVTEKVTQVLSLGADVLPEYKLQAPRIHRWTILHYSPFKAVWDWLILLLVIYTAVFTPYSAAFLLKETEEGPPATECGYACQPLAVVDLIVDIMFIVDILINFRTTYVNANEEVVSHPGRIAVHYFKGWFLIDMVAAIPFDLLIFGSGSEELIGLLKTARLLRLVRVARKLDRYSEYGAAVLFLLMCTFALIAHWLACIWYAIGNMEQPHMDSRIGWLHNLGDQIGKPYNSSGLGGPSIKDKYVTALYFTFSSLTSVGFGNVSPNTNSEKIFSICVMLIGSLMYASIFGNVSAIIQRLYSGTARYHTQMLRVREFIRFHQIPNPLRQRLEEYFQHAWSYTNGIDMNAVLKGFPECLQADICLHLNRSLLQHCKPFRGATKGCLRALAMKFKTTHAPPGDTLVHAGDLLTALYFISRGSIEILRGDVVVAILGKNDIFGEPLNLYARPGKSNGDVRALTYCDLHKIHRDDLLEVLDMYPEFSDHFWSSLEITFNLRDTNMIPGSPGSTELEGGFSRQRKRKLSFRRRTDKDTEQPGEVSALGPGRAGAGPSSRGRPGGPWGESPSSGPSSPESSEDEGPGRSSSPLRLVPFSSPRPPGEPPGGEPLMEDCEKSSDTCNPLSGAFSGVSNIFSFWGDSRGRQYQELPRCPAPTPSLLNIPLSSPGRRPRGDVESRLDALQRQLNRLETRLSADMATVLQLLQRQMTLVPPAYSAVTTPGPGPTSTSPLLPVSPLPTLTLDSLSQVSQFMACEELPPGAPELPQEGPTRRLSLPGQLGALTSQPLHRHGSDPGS
# Outline: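 Thallium-flux (FluxOR) read-out on FDSS: fluorescence read 10 s before and 2 min after stimulation buffer. hERG-BacMam-transduced U2OS cells, compound exposure about 10 min. AC50 by standard Hill equation.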
compound,measurement,setting,value
O=C/C=C/c1ccccc1,Potency,[1],inactive
same,Potency,[2],inactive
same,outcome,[3],inactive
same,max response,[4],4.89% and -11.3%
same,Potency,[5],inactive
same,outcome,[6],inactive
same,max response,[7],-5.91% and -8.21%
same,max response,[8],12.1% (inactive) and 26.2% (inactive)
same,activity change % (negative = inhibition),[9],12.8% (inactive) and -9.11% (inactive)
same,Potency,[10],inactive
C[C@]12CCC(=O)C[C@@H]1CC[C@@H]1[C@@H]2CC[C@]2(C)[C@@H](O)CC[C@@H]12,Potency,[2],inactive
same,outcome,[3],inactive
same,max response,[4],21%
same,Potency,[5],7.94 µM (active)
same,outcome,[6],inactive
same,max response,[7],16.7%
same,max response,[8],-6.47% (inactive)
same,activity change % (negative = inhibition),[9],2.39% (inactive)
same,Potency,[10],inactive
ClCC1CO1 (stereo unspecified),Potency,[1],inactive
same,Potency,[2],inactive
same,outcome,[3],inactive
same,max response,[4],-12.3%
same,Potency,[5],inactive
same,max response,[7],-5.61%
same,max response,[8],-1.88% (inactive)
same,activity change % (negative = inhibition),[9],1.74% (inactive)
same,Potency,[10],inactive
COCC(C)N(C(=O)CCl)c1c(C)csc1C (stereo unspecified),Potency,[1],39.8 µM (active)
same,outcome,[3],inactive
same,outcome,[6],inactive
same,Potency,[10],inactive
O=Cc1ccco1,Potency,[2],inactive
same,outcome,[3],inactive
same,max response,[4],-14.8%
same,Potency,[5],inactive
same,outcome,[6],inactive
same,max response,[7],9.13%
same,max response,[8],-1.1% (inactive)
same,activity change % (negative = inhibition),[9],-3.01% (inactive)
same,Potency,[10],inactive
O=[N+]([O-])C(Br)(CO)CO,Potency,[1],inactive
same,outcome,[3],inactive
same,activity change % (negative = inhibition),[9],5.27% (inactive)
same,Potency,[10],inactive
O=C1CCO1,Potency,[1],inactive
same,Potency,[2],inactive
same,outcome,[3],inactive
same,max response,[4],-0.599%
same,Potency,[5],inactive
same,outcome,[6],inactive
same,max response,[7],-9.31%
same,max response,[8],14.1% (inactive)
same,activity change % (negative = inhibition),[9],16.1% (inactive)
same,Potency,[10],inactive
COc1ccc2c(c1OC)C(=O)OC2C1c2cc3c(cc2CCN1C)OCO3 (stereo unspecified),Potency,[1],inactive
same,max response,[4],0.13%
same,Potency,[5],inactive
same,outcome,[6],inactive
same,max response,[7],-2.26%
same,max response,[8],20.7% (inactive)
same,activity change % (negative = inhibition),[9],-14.3% (inactive)
C[C@H]1CCC[C@H](O)CCCCCc2cc(O)cc(O)c2C(=O)O1,Potency,[1],inactive
same,max response,[4],13%
same,Potency,[5],inactive
same,max response,[7],7.61%
same,max response,[8],-34.3% (inactive)
same,Potency,[10],inactive
CCN(CCCl)Cc1ccccc1Br,Potency,[10],inactive
C=CCN1CC[C@]23c4c5ccc(O)c4O[C@H]2[C@@H](O)C=C[C@H]3[C@H]1C5,Potency,[10],inactive
CCCCCCCCCC(=O)O[C@H]1CC[C@H]2[C@@H]3CCC4=CC(=O)CC[C@]4(C)[C@H]3CC[C@]12C,Potency,[10],inactive
C[N+]1(C)[C@@H]2CC(OC(=O)[C@H](CO)c3ccccc3)C[C@H]1[C@H]1O[C@@H]12 (stereo partly specified),Potency,[10],inactive
C[CH2][Hg][S]c1ccccc1C(=O)O,max response,[7],-29.7%
same,Potency,[8],2.24 µM (active)
same,Potency,[10],inactive
O=C1C2CC=CCC2C(=O)N1SC(Cl)(Cl)Cl (stereo unspecified),outcome,[3],inactive
same,outcome,[6],inactive
same,max response,[7],-2.91%
same,max response,[8],15% (inactive)
same,Potency,[10],25.1 µM (active) and 28.2 µM (active)
O=CC=O,max response,[4],-3.86%
same,Potency,[5],inactive
same,outcome,[6],inactive
same,max response,[7],5.31%
same,max response,[8],9.93% (inactive)
same,activity change % (negative = inhibition),[9],-1.9% (inactive)
same,Potency,[10],inactive
O=S(=O)(O)c1cc(O)ccc1O,Potency,[10],inactive
CCOC(=O)/C=C(C)/C=C/C[C@@H](C)CCCC(C)C,Potency,[10],inactive
CCC(C)(S(=O)(=O)CC)S(=O)(=O)CC,Potency,[10],inactive
C[C@@H]([C@H](O)c1ccccc1)N(C)C,Potency,[10],inactive
COc1cc2c(cc1OC)[C@@]13CCN4CC5=CCO[C@H]6CC(=O)N2[C@H]1[C@H]6[C@H]5C[C@H]43,Potency,[10],inactive
C#CCN[C@H](C)Cc1ccccc1,Potency,[10],inactive
[O]=[Cr](=[O])([OH])[O][Cr](=[O])(=[O])[OH],Potency,[2],inactive
same,outcome,[3],inactive
same,outcome,[6],inactive
same,max response,[7],7.42% and 14.4%
same,max response,[8],-10.4% (inactive) and -3.4% (inactive)
same,activity change % (negative = inhibition),[9],-20.9% (inactive)
same,Potency,[10],inactive
NCC(O)c1cccc(O)c1 (stereo unspecified),Potency,[10],inactive
O[C@H]1[C@H]2[C@H](O)CCCN2C[C@H]1O,Potency,[10],inactive
OC[C@@H](O)[C@H]1O[C@@H]2O[C@H](C(Cl)(Cl)Cl)O[C@@H]2[C@H]1O,Potency,[10],inactive
C[C@@H](Cc1ccccc1)NCCC(c1ccccc1)c1ccccc1,Potency,[10],0.631 µM (active)
CCCN1CCCC2Cc3[nH]ncc3CC21 (stereo unspecified),Potency,[10],inactive
C[N+](C)(C)CC#CCOC(=O)Nc1cccc(Cl)c1,Potency,[10],inactive
Cc1cccc(C(C)c2cnc[nH]2)c1C (stereo unspecified),Potency,[10],inactive
O=[N+]([O-])c1ccc(F)c([N+](=O)[O-])c1,Potency,[2],inactive
same,outcome,[3],inactive
same,max response,[7],-4.46%
same,max response,[8],1.55% (inactive)
same,activity change % (negative = inhibition),[9],5.42% (inactive)
same,Potency,[10],inactive
OC1CCCCC1N1CCC(c2ccccc2)CC1 (stereo unspecified),Potency,[10],inactive
Cc1ccccc1-n1c(CF)nc2ccc(N)cc2c1=O,Potency,[10],inactive
O=C1C[C@@H]2OCC=C3CN4CC[C@]56c7ccccc7N1[C@H]5[C@H]2[C@H]3C[C@H]46 (tested in a mixture with another compound),Potency,[10],25.1 µM (active) and inactive
CCCN(CCC)[C@H]1CCc2c(F)ccc(O)c2C1,Potency,[10],7.08 µM (active)
CC(C)Nc1ccc(Nc2ccccc2)cc1,outcome,[3],inactive
same,outcome,[6],inactive
CNc1ccc(C(=O)CC(O)CCC(C)C2OC(=O)CC(O)CC(=O)CC(O)CC(O)CC(O)CC(O)CC3(O)CC(O)C(C(=O)OC)C(CC(O[C@@H]4O[C@H](C)[C@@H](O)[C@H](N)[C@@H]4O)/C=C/C=C/C=C/C=C/C=C/C=C/C=C/C2C)O3)cc1 (stereo partly specified),Potency,[10],inactive
CC(C)(O)[C@@H]1[C@H]2OC(=O)[C@@H]1[C@]1(O)C[C@H]3O[C@]34C(=O)O[C@H]2[C@]14C,Potency,[10],inactive
NC(N)=NOCC[C@H](N)C(=O)O,Potency,[10],inactive
CC[C@H](C)[C@H]1O[C@]2(C=C[C@@H]1C)C[C@@H]1C[C@@H](C/C=C(\C)[C@@H](O[C@H]3C[C@H](OC)[C@@H](O[C@H]4C[C@H](OC)[C@@H](O)[C@H](C)O4)[C@H](C)O3)[C@@H](C)/C=C/C=C3\CO[C@@H]4[C@H](O)C(C)=C[C@@H](C(=O)O1)[C@]34O)O2,outcome,[3],inactive
same,max response,[7],-21.4%
same,Potency,[8],12.6 µM (active)
same,Potency,[10],inactive
NC(N)=Nc1ccc2[nH]c3c(c2c1)C[C@@]1(O)[C@H]2Cc4ccc(O)c5c4[C@@]1(CCN2CC1CC1)[C@H]3O5,Potency,[10],inactive
CN1CCCC(=C(c2cccs2)c2cccs2)C1,Potency,[10],8.91 µM (active)
C[C@]12CC[C@H](OS(=O)(=O)O)CC1=CC[C@@H]1[C@@H]2CC[C@]2(C)C(=O)CC[C@@H]12,Potency,[10],inactive
CCC1C(C)=NN=C(c2ccc(OC)c(OC)c2)c2cc(OC)c(OC)cc21 (stereo unspecified),Potency,[10],inactive
OC(c1ccccc1)(c1ccccc1)C1CN2CCC1CC2 (stereo unspecified),Potency,[10],3.55 µM (active)
